Screening results deposited in PubChem BioAssay by Pan Lab, Icahn School of Medicine at Mount Sinai.
ROC1-CUL1 inh – inhibitors of human ROC1-CUL1 ubiquitin ligase activity. E3 ubiquitin-protein ligase RBX1 (Homo sapiens) + Cullin-1 (Homo sapiens), P62877+Q13616. in vitro K48 di-Ub FRET, acceptor:donor ratio, 45 min. inhibition, % at 10 µM. 140,000 tested, 0.6% active; in the data active means inhibition above about 25%
Target sequence (P62877 whole entry, looked up): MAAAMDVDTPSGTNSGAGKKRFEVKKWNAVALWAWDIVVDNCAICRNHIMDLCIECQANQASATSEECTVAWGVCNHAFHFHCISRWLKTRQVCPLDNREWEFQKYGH
Target sequence (Q13616 whole entry, looked up): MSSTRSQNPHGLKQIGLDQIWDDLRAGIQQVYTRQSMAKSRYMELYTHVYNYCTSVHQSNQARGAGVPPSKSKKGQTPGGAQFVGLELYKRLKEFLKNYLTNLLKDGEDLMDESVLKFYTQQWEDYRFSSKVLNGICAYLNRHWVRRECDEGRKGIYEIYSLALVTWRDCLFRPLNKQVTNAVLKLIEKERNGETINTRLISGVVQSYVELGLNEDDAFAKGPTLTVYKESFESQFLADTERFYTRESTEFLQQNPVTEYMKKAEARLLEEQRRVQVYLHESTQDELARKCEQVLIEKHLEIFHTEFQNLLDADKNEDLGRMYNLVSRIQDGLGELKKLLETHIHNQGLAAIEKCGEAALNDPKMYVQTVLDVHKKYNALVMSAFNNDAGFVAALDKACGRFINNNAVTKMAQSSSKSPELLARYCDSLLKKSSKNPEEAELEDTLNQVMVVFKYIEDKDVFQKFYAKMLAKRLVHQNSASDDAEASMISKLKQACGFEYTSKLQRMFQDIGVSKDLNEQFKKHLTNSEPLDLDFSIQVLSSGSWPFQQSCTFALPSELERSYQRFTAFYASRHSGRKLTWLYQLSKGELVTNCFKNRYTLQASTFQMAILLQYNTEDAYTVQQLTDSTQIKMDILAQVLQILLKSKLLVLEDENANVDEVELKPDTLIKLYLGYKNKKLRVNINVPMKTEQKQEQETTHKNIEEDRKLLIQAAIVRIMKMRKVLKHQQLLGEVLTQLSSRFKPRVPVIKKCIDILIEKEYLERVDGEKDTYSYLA
An asterisk follows results filed as active. Many of the other results were omitted from the sample, so hits are more common in it than they were.

SMILES | ROC1-CUL1 inh
O=C(O)CN1C(=O)/C(=C2\SC(=S)N(C(Cc3ccccc3)C(=O)O)C2=O)c2ccccc21 (stereo not given) | 4.1
CCOC(=O)c1nnn2c1nc(Cl)c1ccccc12 | 79.0*
CN(C)/C=C1\C(=O)N(c2c(Cl)cccc2Cl)c2cc(C=C(C#N)C#N)ccc21 | 34.4*
COc1ccccc1/C=C/C(=O)c1ccccc1 | 2.0
CCOc1ccc(C2C(C(N)=O)C(C)=Nc3nc(SCc4ccccc4)nn32)cc1 (stereo not given) | -5.6
CCCOC(=O)c1cc(NC(=O)c2ccccc2F)ccc1O | 14.1
O=S(=O)(Cc1ccc(Br)cc1)NC1CC1 | -5.8
O=C1NN(c2ccc(F)cc2)C(=O)/C1=C/c1ccccc1O | 2.1
CCOC(=O)c1c(N2C(=N)C(C#N)C(c3ccc(Br)s3)C3=C2CC(C)(C)CC3=O)sc2c1CCCC2 (stereo not given) | 7.4
Cc1ccc(OCCCCN2CCNCC2)c(C(C)(C)C)c1 | 25.1*
CCOc1cc(/C=C2\C(=O)NN(c3cccc(Cl)c3)C2=O)c(Br)c(Br)c1O | 62.2*
CCCc1nn2c(=O)cc(N3CCCCC3)nc2s1 | -9.1
Cc1ccc(-n2nnnc2-c2cn[nH]c2-c2ccc(C(F)(F)F)cc2)cc1 | 1.8
CC1=C(C(=O)OC(C)(C)C)C(c2cccs2)C(C#N)C(=N)O1 (stereo not given) | -5.5
Cc1ccc(NC(=O)Cn2c(=O)n(Cc3ccco3)c(=O)c3ccccc32)cc1 | 3.8
COc1ccc(CC(=O)Nc2cccc(OC)c2)cc1 | 8.3
O=C(O)C1=NN(c2ccccc2)C(=O)/C1=C\c1ccc(Cl)cc1Cl | 40.3*
Cc1ccc(C(C)C)cc1OC(=O)c1cccs1 | -6.9
Cc1cccc(/C=C2/C(=N)N3N=C(c4ccccc4Cl)SC3=NC2=O)c1 | 4.6
CCOc1ccccc1C(=O)Oc1ccccc1OC | 10.8
CCOc1cc(/C=C2\C(=O)NN(c3ccc(I)cc3)C2=O)ccc1O | 0.0
CCO/C=C1\N=C(c2ccc(Cl)cc2)OC1=O | -0.4
CCCC1=NN2C(=N)/C(=C/c3ccc(-c4cccc(C(=O)O)c4)o3)C(=O)N=C2S1 | 10.7
CCOC(=O)C1CCN(C(=O)c2ncn[nH]2)CC1 | 2.7
CN(Cc1ccccc1)c1ncccc1CNCc1nccn1C | -1.3
SMILES | ROC1-CUL1 inh
CCn1c(C)nn(Cc2ccc(Cl)c(Cl)c2)c1=O | -1.2
COCCN1C(=O)C(C(c2ccccc2F)N2CCN(c3ccccc3)CC2)C(=O)C=C1C (stereo not given) | -3.0
Cc1nnc(N2C(=O)C(=O)C(C(=O)c3cc4ccccc4o3)C2c2cccc(Oc3ccccc3)c2)s1 (stereo not given) | 34.8*
COc1ccc2c(c1)C=Cc1ccccc1O2 | 7.8
O=C(/C=C/c1ccccc1)C1C(=O)C(=O)N(c2ccccn2)C1c1ccccc1 (stereo not given) | 7.5
Cc1ccc(CSc2nnc(-c3ccccc3)n2-c2ccccc2)c(C)c1 | -2.7
CCOc1ccccc1/C=C1\C(=O)NN(c2ccc(Br)cc2)C1=O | -2.5
O=C(O)C(Cc1ccccc1)NS(=O)(=O)c1cccs1 (stereo not given) | -1.2
Cc1cc2nc3c(nc2cc1C)C1(C(=O)NC(C)C)CCC3(C)C1(C)C (stereo not given) | -2.4
COc1cccc(-n2nc3c(Cl)nnc(C)c3c2C)c1 | 4.1
COc1ccc(/C=C2\C(=O)NN(c3cccc(Cl)c3)C2=O)cc1 | 8.4
N#Cc1c(NC(=O)C23CC4CC(CC(C4)C2)C3)oc(-c2ccccc2)c1-c1ccccc1 | -2.4
CC(C)C(=O)COc1cccn2cc(C(C)C)nc12 | 2.5
CC12CCC(C/C1=N\OC(=O)c1ccco1)C2(C)C (stereo not given) | 0.7
O=C1NN(c2cccc(C(F)(F)F)c2)C(=O)/C1=C\c1ccc(Br)cc1 | 5.5
Cc1ccc(OCCCCCN2CCNCC2)cc1 | 0.3
CC(C)(C)c1cc(C2=CCCCC2)c(C(C)(C)C)s1 | 6.2
CC1=NN(c2ccc(Cl)c(C(=O)O)c2)C(=O)/C1=C\c1cnn(-c2ccc(C)c(C)c2)c1 | 99.5*
CCCCNC(=O)c1c(C)c(-c2ccc(C)cc2)nc2ccccc12 | -2.4
O=C1NC(=S)NC(=O)C1=Cc1cc(Br)c(Sc2ccc(Cl)cc2)o1 | 9.6
O=C1NN(c2ccc(Cl)cc2)C(=O)/C1=C\c1cc(I)cc(I)c1O | -11.3
COc1cc(CC2=NC(=O)N(Cc3ccc(C)cc3)C2=O)ccc1OCc1cccc(C(=O)O)c1 | 17.5
O=C1NC(=S)N(c2ccc(Cl)cc2)C(=O)/C1=C\c1ccc(-c2cccc(C(=O)O)c2)o1 | 99.9*
CCOc1cc(CNc2ccc(O)cc2)cc(Cl)c1OCc1ccccc1 | 10.2
O=c1c(Cl)nc(Cl)cn1-c1ccc(Cl)c(Cl)c1 | 32.4*
SMILES | ROC1-CUL1 inh
CCOc1cc(/C=C2\C(=O)NN(c3ccc(C)c(C)c3)C2=O)ccc1O | 7.4
N=CC1Nc2ccccc2C1=O (stereo not given) | 31.1*
COc1ccc(/C=C2\N=C(c3cccc(F)c3)OC2=O)cc1OCc1ccc(C)cc1 | 0.9
CC(C)(C)C1(C)OC(=O)C(=Cc2ccc3c(c2)OCO3)C(=O)O1 (stereo not given) | 3.5
O=C(CSc1n[nH]c(-c2ccc(Br)cc2)n1)c1ccc([N+](=O)[O-])cc1 | -0.1
OC(c1ccc(Cl)cc1)(c1ccc(Cl)cc1)C(c1ccc(Cl)cc1)n1ccnc1 (stereo not given) | -6.6
COc1cccc(N2C(=O)/C(=C/c3ccc(C(=O)O)cc3)SC2=S)c1 | 2.7
CCOC(=O)C1=C(C)N=c2s/c(=C/c3ccc(OCc4cccc(F)c4)c(OC)c3)c(=O)n2C1c1ccc(C(C)C)cc1 (stereo not given) | -4.5
C=CCNS(=O)(=O)c1ccc(C(=O)Nc2ccccc2)cc1 | -12.4
Cc1ccc(C(=O)c2coc3ccc(O)c(Cl)c23)cc1 | 0.0
CCOc1cc(/C=C2/C(=O)NN(c3ccc(F)cc3)C2=O)ccc1OC(C)C | 4.7
CCN(CC)c1ccc(/C=C2\C(=O)N(c3nnc(C)c(=O)[nH]3)N=C2C)cc1 | 57.1*
Cc1ccc(/C=C/C(=O)Nc2nc(-c3ccc(C)c(C)c3)cs2)o1 | -4.2
C#CCOc1ccc(/C=C2\C(=O)N(c3cccc(F)c3)N=C2C)cc1OC | 31.3*
Cc1nc(CNCC2(O)CCCN(CC3CC3)C2=O)cs1 (stereo not given) | 7.9
Cc1ccc(C)c(-c2[nH]c3c(c2-c2c(-n4cccc4)n(C)c(=O)n(C)c2=O)c(=O)n(C)c(=O)n3C)c1 | 9.4
COc1cc(/C=C2\C(=O)N(c3cccc(F)c3)N=C2C)ccc1O | 0.1
COC1=CCCSC1=Nc1ccccc1 | 29.9*
N#CC1C(=N)C(C#N)(C#N)[C@H](c2ccc(Cl)cc2Cl)[C@H]2CN(C(=O)OCc3ccccc3)CC=C12 (stereo not given in full) | 2.6
O=[N+]([O-])c1ccsc1C1OCCO1 | -8.1
c1cncc(NCn2cnc3ccccc32)c1 | -3.0
O=C1NN(c2ccc(Cl)c(Cl)c2)C(=O)/C1=C/c1ccc(Cl)cc1 | 78.0*
CNCc1ccc(OCc2ccc(Cl)cc2Cl)cc1 | -6.1
CO/C=C(/C)C(=O)Oc1ccc(C(=O)c2ccccc2)cc1 | 5.7
CC(C)(CO)NCc1ccc(Cl)cc1 | 0.8
CC(=O)c1c(C)sc2c1ccc1ccccc12 | 1.2
C=CCN1C(=O)C2(c3ccccc31)c1c(n[nH]c1CC)OC(=N)C2C#N (stereo not given) | -5.1
COc1cc(CC2=NC(=O)N(CC(=O)Nc3cccc(C)c3)C2=O)cc(Cl)c1O | 3.8
CC(=O)Nc1nc(Cl)cn(-c2ccc(C)cc2)c1=O | 5.7
O=S(=O)(c1cccc2cccnc12)N1CCCC(CO)(Cc2cccc(Cl)c2)C1 (stereo not given) | -3.7
